Results from PubChem BioAssay.

Target: Voltage-gated potassium channel subunit beta-2 (Rattus norvegicus) (UniProt P62483)
Assay: KvBeta enzyme negative modulators, primary screen, biochemical, NADPH fluorescence (AID 622;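 active means fluorescence slope higher than the sample average by over 3 SD, cut at about -0.22 in these data, passing the limit was not always enough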;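 further: slope of raw intensity against log time taken from 70 to 1610 s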)
Conditions: recombinant KvBeta, 4-cyanobenzaldehyde reduction, at 10 µM, active compounds read high

Chain of Voltage-gated potassium channel subunit beta-2 (Rattus norvegicus) (P62483 whole entry, looked up): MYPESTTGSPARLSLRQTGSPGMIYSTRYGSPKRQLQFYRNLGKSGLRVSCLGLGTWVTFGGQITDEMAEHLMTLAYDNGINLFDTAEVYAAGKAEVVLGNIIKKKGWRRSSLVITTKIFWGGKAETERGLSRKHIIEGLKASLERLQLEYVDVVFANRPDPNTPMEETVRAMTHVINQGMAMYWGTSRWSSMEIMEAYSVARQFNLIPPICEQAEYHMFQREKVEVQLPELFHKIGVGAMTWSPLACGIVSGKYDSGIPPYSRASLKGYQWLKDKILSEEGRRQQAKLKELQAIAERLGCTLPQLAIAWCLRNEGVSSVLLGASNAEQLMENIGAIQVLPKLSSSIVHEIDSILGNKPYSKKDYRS

Fluorescence slope, inactive:
O=C1CCC(C(=O)N(Cc2ccco2)C2(C(=O)NC3CCCC3)CCCCC2)N1 (stereo not drawn) -0.428
O=C(NC1CCCCCCC1)C1CCN(c2nc3ccccc3o2)CC1 -0.334
COc1ccccc1N1CCN(c2cc(N3CCCC3)nc(C)n2)CC1 -0.471
CCN(CC(=O)Nc1ccc2c(c1)OCCO2)Cc1cc(=O)oc2cc(C)c(C)cc12 -0.474
Cc1ccc2cc(C(c3nnnn3C3CCCC3)N3CCN(c4ccc(F)cc4)CC3)c(=O)[nH]c2c1 (stereo not drawn) -0.372
COc1ccccc1N1CCN(C(=O)c2cc(-c3ccc(Cl)c(Cl)c3)on2)CC1 -0.407
COC(=O)c1sc(S(=O)(=O)N2CCN(c3ccccc3)CC2)c(C(=O)OC)c1C -0.385
Cc1cc(NC(=O)CSc2nc(C3CCCCC3)nc3ccccc23)no1 -0.378
COc1ccc(Cl)c(NC(=O)NCCN2CCN(c3ccccc3)CC2)c1 -0.29
Cc1ccc(S(=O)(=O)N2CCN(C(=O)N3CCOCC3)C2c2ccc(N(C)C)cc2)cc1 (stereo not drawn) -0.419
CCOC(=O)c1c(N)c(C#N)nn1-c1ccccc1C(=O)OC -0.364
Cc1cc(C)n(C(C)n2nc(C)cc2C)n1 -0.364
CCCCCCn1c(CN2CCCC(C)C2)nc2c1c(=O)n(C)c(=O)n2C (stereo not drawn) -0.396
Cc1cccc(NC(=O)c2ccc(S(=O)(=O)N(C)C)cc2)n1 -0.318
Cn1cnnc1Sc1nc2c(c(=O)n(C)c(=O)n2C)n1Cc1ccccc1Cl -0.426
COC(=O)Nc1ccc(S(=O)(=O)N2CCCCCC2)cc1 -0.354
Cc1cc(=O)c2n(Cc3ccccc3Cl)nc[n+]2[nH]1 -0.397
Cn1c(=O)[nH]c(=O)c2c1nc(Br)n2CCCSc1nc2ccccc2o1 -0.352
Cc1ccc(C(=O)Nc2c(C(=O)N3CCOCC3)cnn2-c2ccccc2)cc1 -0.321
COc1ccc(C(=O)NCCC(C)C)cc1S(=O)(=O)N1CCOCC1 -0.355
O=C(NC1=NCCS1)c1ccc2c(c1)C(=O)N(Cc1ccco1)C2=O -0.387
CCN(C(=O)c1cccs1)c1nnc(-c2ccncc2)s1 -0.374
O=C(c1nn2cccnc2c1Cl)N1CCN(c2ccccc2)CC1 -0.424
CC12CCC(C(=O)N3CCN(C(=O)C45CCC(C)(C(=O)O4)C5(C)C)CC3)(OC1=O)C2(C)C -0.391
CSc1nnc(-c2ccccc2)n1C -0.398
O=C(COC(=O)c1ccccc1C(=O)c1ccccc1)c1ccco1 -0.501
CN(CC(=O)Nc1cccnc1)S(=O)(=O)c1cc(Cl)ccc1Cl -0.468
O=C(CSc1n[nH]c(=O)[nH]c1=O)c1ccccc1 -0.34
O=C(NCCCN1CCN(c2cccc(Cl)c2)CC1)c1ccc(N2CCCC2=O)cc1 -0.479
CCN1C(=O)/C(=C/N(C)c2ccccc2)OC1=S -0.469
Cc1nnc(SCC(=O)NCc2ccc3c(c2)OCO3)s1 -0.468
Cc1cccc(NC(=O)CCCCCN2C(=O)c3ccccc3C2=O)n1 -0.44
COc1ccc(-n2nc3cc(C)c(N)c(Br)c3n2)cc1 -0.411
Cc1ccc(S(=O)(=O)N(CC(=O)N2CCC(C(N)=O)CC2)Cc2ccc(F)cc2)cc1 -0.361
Cc1ccc(-n2c(C)cc3c2CCCC3=O)cc1 -0.366
CC1CCCCC1NC(=O)COc1ccc(-n2cnnn2)cc1 (stereo not drawn) -0.449
CSc1ccccc1NC(=O)CN(c1ccccc1)S(=O)(=O)N(C)C -0.356
O=C(C1CCCO1)N1CCN(S(=O)(=O)c2ccccc2)CC1 (stereo not drawn) -0.439
O=C(Nc1ccc2oc(=O)ccc2c1)c1cccnc1 -0.434

Target: Voltage-gated potassium channel subunit beta-2 (Rattus norvegicus) (UniProt P62483)
Assay: KvBeta positive modulators, primary screen, biochemical, NADPH fluorescence (AID 623);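 further: fluorescence intensity change per second fitted from 20 to 320 s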
Conditions: Recombinant KvBeta, NADPH fluorescence decrease slope, 10 min; at 10 µM; active compounds read low

NADPH fluorescence slope, inactive:
O=C1CCC(C(=O)N(Cc2ccco2)C2(C(=O)NC3CCCC3)CCCCC2)N1 (stereo not drawn) 4.8e-06
O=C(NC1CCCCCCC1)C1CCN(c2nc3ccccc3o2)CC1 8.8e-06
COc1ccccc1N1CCN(c2cc(N3CCCC3)nc(C)n2)CC1 -7.2e-05
CCN(CC(=O)Nc1ccc2c(c1)OCCO2)Cc1cc(=O)oc2cc(C)c(C)cc12 -3.1e-05
Cc1ccc2cc(C(c3nnnn3C3CCCC3)N3CCN(c4ccc(F)cc4)CC3)c(=O)[nH]c2c1 (stereo not drawn) -4.7e-05
COc1ccccc1N1CCN(C(=O)c2cc(-c3ccc(Cl)c(Cl)c3)on2)CC1 -7.4e-05
COC(=O)c1sc(S(=O)(=O)N2CCN(c3ccccc3)CC2)c(C(=O)OC)c1C -3.6e-05
Cc1cc(NC(=O)CSc2nc(C3CCCCC3)nc3ccccc23)no1 -5.4e-05
COc1ccc(Cl)c(NC(=O)NCCN2CCN(c3ccccc3)CC2)c1 -1.7e-05
Cc1ccc(S(=O)(=O)N2CCN(C(=O)N3CCOCC3)C2c2ccc(N(C)C)cc2)cc1 (stereo not drawn) -5.2e-05
CCOC(=O)c1c(N)c(C#N)nn1-c1ccccc1C(=O)OC -4.6e-05
Cc1cc(C)n(C(C)n2nc(C)cc2C)n1 -6.5e-05
CCCCCCn1c(CN2CCCC(C)C2)nc2c1c(=O)n(C)c(=O)n2C (stereo not drawn) -4.7e-05
Cc1cccc(NC(=O)c2ccc(S(=O)(=O)N(C)C)cc2)n1 -2.4e-05
Cn1cnnc1Sc1nc2c(c(=O)n(C)c(=O)n2C)n1Cc1ccccc1Cl -3.9e-05
COC(=O)Nc1ccc(S(=O)(=O)N2CCCCCC2)cc1 1.2e-05
Cc1cc(=O)c2n(Cc3ccccc3Cl)nc[n+]2[nH]1 -5.7e-05
Cn1c(=O)[nH]c(=O)c2c1nc(Br)n2CCCSc1nc2ccccc2o1 -6.5e-05
Cc1ccc(C(=O)Nc2c(C(=O)N3CCOCC3)cnn2-c2ccccc2)cc1 -3.7e-05
COc1ccc(C(=O)NCCC(C)C)cc1S(=O)(=O)N1CCOCC1 6.5e-06
O=C(NC1=NCCS1)c1ccc2c(c1)C(=O)N(Cc1ccco1)C2=O 2.7e-06
CCN(C(=O)c1cccs1)c1nnc(-c2ccncc2)s1 -7.1e-05
O=C(c1nn2cccnc2c1Cl)N1CCN(c2ccccc2)CC1 -2.5e-05
CC12CCC(C(=O)N3CCN(C(=O)C45CCC(C)(C(=O)O4)C5(C)C)CC3)(OC1=O)C2(C)C -7.7e-05
CSc1nnc(-c2ccccc2)n1C -6.9e-06
O=C(COC(=O)c1ccccc1C(=O)c1ccccc1)c1ccco1 2.4e-06
CN(CC(=O)Nc1cccnc1)S(=O)(=O)c1cc(Cl)ccc1Cl -1.6e-06
O=C(CSc1n[nH]c(=O)[nH]c1=O)c1ccccc1 -4e-05
O=C(NCCCN1CCN(c2cccc(Cl)c2)CC1)c1ccc(N2CCCC2=O)cc1 -5.9e-05
CCN1C(=O)/C(=C/N(C)c2ccccc2)OC1=S -5.3e-05
Cc1nnc(SCC(=O)NCc2ccc3c(c2)OCO3)s1 -4.3e-05
Cc1cccc(NC(=O)CCCCCN2C(=O)c3ccccc3C2=O)n1 -6.5e-05
COc1ccc(-n2nc3cc(C)c(N)c(Br)c3n2)cc1 -4.9e-05
Cc1ccc(S(=O)(=O)N(CC(=O)N2CCC(C(N)=O)CC2)Cc2ccc(F)cc2)cc1 -6.9e-05
Cc1ccc(-n2c(C)cc3c2CCCC3=O)cc1 -7.7e-05
CC1CCCCC1NC(=O)COc1ccc(-n2cnnn2)cc1 (stereo not drawn) -7.6e-05
CSc1ccccc1NC(=O)CN(c1ccccc1)S(=O)(=O)N(C)C 3.3e-06
O=C(C1CCCO1)N1CCN(S(=O)(=O)c2ccccc2)CC1 (stereo not drawn) -8.1e-05
O=C(Nc1ccc2oc(=O)ccc2c1)c1cccnc1 -8.3e-06
